PubChem BioAssay (NCATS)
Several values for one entry are separate records, joined by “and”; a condition that tells them apart may be missing. Equal entries are not always repeated. Results filed as inconclusive are left out. Where a call stands in place of a potency, no number is given. More than one record can exist for a structure, and the calls need not agree. Activity calls are given as the source filed them. Unless noted, calls come from the whole dose curve; as a rule, active = well fitted curve in the direction sought with a large enough effect; inconclusive = small, poorly fitted or top-dose-only effect, or another doubt; inactive = no such curve, though single readings can be large; an effect the other way counts as inactive or inconclusive.

Assays:
[1] = molecular target: Cytochrome P450 2C9 (Homo sapiens) (UniProt P11712); test: Cytochrome P450 family 2 subfamily C member 9 (CYP2C9) small molecule antagonists: luciferase biochemical (cell-free) qHTS assay (AID 1645842; active = well fitted curve in the direction sought with a large enough effect in the repeat runs; an effect the other way counts as inactive or inconclusive; note: nearly all actives have a fitted effect of over 55% in size; note: potency is the fitted concentration of half-maximal effect)
In short: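 Luminescence, after 20 min with luciferin detection reagent, reflected CYP2C9 turnover during a 1 h NADPH-driven reaction at 37C. Enzyme-substrate mix contained 0.4% bovine serum albumin and was preincubated with compound 10 min at room temperature.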

[2] = Primary qHTS for inhibitors of nuclear receptor binding SET domain protein 2 (NSD2) in an isogenic RCH-ACV NSD2 p.E1099K mutant (9B) (AID 1645876); note: nearly all actives have a fitted effect of over 70% in size; note: potency is the fitted concentration of half-maximal effect
[3] = Primary qHTS for inhibitors of nuclear receptor binding SET domain protein 2 (NSD2) in an RCH-ACV wild type WT cells (2C) (AID 1645877); note: nearly all actives have a fitted effect of over 70% in size; note: potency is the fitted concentration of half-maximal effect
[4] = molecular target: Cytochrome P450 3A4 (Homo sapiens) (UniProt P08684); test: Cytochrome P450 family 3 subfamily A member 4 (CYP3A4) small molecule antagonists: luciferase qHTS assay (AID 1645841; active = well fitted curve in the direction sought with a large enough effect in the repeat runs; an effect the other way counts as inactive or inconclusive; note: nearly all actives have a fitted effect of over 45% in size)
In short: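 P450-Glo CYP3A4 enzyme with proluciferin substrate preincubated 10 min with compound at room temperature, then NADPH regeneration 1 h. Luciferin detection reagent added for 20 min; luminescence recorded. Ketoconazole positive control.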

Chain of Cytochrome P450 2C9 (Homo sapiens) (P11712 whole entry, looked up): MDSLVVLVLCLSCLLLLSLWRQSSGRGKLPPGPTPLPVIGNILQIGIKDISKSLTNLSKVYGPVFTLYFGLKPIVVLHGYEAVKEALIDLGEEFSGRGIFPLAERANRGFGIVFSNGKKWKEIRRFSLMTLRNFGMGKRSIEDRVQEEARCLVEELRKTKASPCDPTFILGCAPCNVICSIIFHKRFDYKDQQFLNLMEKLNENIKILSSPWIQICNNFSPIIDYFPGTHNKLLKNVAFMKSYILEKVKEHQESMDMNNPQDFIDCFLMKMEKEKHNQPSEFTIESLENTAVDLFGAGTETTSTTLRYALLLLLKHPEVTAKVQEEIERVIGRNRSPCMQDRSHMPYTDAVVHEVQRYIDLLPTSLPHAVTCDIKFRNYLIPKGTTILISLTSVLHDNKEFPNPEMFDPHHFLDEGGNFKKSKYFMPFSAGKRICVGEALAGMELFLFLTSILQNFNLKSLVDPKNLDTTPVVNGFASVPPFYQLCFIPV
Chain of Cytochrome P450 3A4 (Homo sapiens) (P08684 whole entry, looked up): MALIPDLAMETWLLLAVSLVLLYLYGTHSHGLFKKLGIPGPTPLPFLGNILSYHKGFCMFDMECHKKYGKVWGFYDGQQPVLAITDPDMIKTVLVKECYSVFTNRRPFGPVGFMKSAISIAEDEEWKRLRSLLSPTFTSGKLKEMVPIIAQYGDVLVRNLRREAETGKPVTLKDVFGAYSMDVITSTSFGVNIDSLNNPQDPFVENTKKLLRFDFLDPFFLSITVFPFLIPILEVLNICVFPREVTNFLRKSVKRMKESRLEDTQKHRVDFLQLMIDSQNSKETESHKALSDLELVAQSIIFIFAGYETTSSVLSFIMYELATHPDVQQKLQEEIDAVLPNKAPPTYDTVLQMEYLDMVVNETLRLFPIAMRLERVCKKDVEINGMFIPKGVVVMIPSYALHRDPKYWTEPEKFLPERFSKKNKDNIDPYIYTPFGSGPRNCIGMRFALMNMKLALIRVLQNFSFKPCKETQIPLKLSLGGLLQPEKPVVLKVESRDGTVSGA

Compound | Potency [1] | Potency [2] | Potency [3] | Potency [4]
Nc1ncnc2c1ncn2[C@H]1CCCO1 | inactive | inactive | inactive | –
N#Cc1ccc2[nH]c(O)c(-c3ccc(CN4CCOCC4)cn3)c2c1 | inactive and 16.9 µM (active) | – | – | –
CCOc1ccc(C(Nc2ccccn2)c2ccc3ccc(C)nc3c2O)cc1C (configuration not stated) | 4.77 µM (active) | – | – | –
CNc1nc(Nc2cnn([C@H]3CCN(C4COC4)C[C@@H]3F)c2Cl)ncc1C(F)(F)F | 2.68 µM (active) | – | – | inactive
O=S(=O)(O)c1ccc2c(N=Nc3ccc(S(=O)(=O)O)c4ccccc34)c(O)c(S(=O)(=O)O)cc2c1 | 12 µM (active) | – | – | –
O=C1CC(c2ccc([N+](=O)[O-])cc2)=NN1c1ccccc1 | 13.5 µM (active) | inactive | – | –
C#Cc1cnc2[nH]c(=O)n(C(CC)CC)c2n1 | 8.49 µM (active) | inactive | inactive | inactive
c1ccc(C(OC2CCN(CCCc3nn[nH]n3)CC2)c2ccccc2)cc1 | inactive | inactive | inactive | inactive
O=C(NCc1ccc(OC(F)(F)F)cc1)C1c2ccccc2C(=O)N1C1CCOCC1 (configuration not stated) | 12 µM (active) | inactive | inactive | –
C[C@H]1CN(C[C@H](Cc2ccccc2)C(=O)NCC(=O)O)CC[C@@]1(C)c1cccc(O)c1 | inactive | inactive | inactive | –
CC1(C)C(=O)C(C)(C)c2cc(C(=O)Nc3ccc(C(=O)O)cc3)ccc21 | inactive | inactive | inactive | –
CCNC(=O)[C@H]1O[C@H](n2cnc3c(NCC(c4ccccc4)c4ccccc4)nc(C(=O)NCCNC(=O)NC4CCN(c5ccccn5)CC4)nc32)[C@H](O)[C@@H]1O | 3.79 µM (active) | inactive | inactive | –
CCOC(=O)N1CCC(NCCNC(=O)c2ccccc2C)CC1 | inactive | inactive | inactive | –
COc1cccc(-c2ccc([C@@H](Oc3cc(-c4ccc(C[C@H](N)C(=O)O)cc4)nc(N)n3)C(F)(F)F)cc2)c1 | 6.74 µM (active) | inactive | inactive | –
CCOc1nc2cccc(C(=O)OCc3oc(=O)oc3C)c2n1Cc1ccc(-c2ccccc2-c2noc(O)n2)cc1 | 3.38 µM (active) | inactive | inactive | –
CCCCNC(=O)[C@@H]1Cc2ccccc2N1C(=O)[C@@H](N)CC | inactive | inactive | inactive | –

Compound | Potency [1] | Potency [2] | Potency [3] | Potency [4]
Cc1nn(C)c(COc2ccc(N3CCN(S(=O)(=O)N(C)C)CC3)cc2)c1-c1cccc2c(CCCOc3cccc4ccccc34)c(C(=O)O)n(CCN3CCOCC3)c12 | 13.5 µM (active) | inactive | inactive | –
CC(C)C(=O)c1cn(CC(=O)COc2ccc(Oc3ccccc3)cc2)c2ccc(C(=O)O)cc12 | inactive | inactive | inactive | –
CCC(CC)n1ccc2c(C(=O)NCc3c(C)cc(C)[nH]c3=O)cc(C#N)cc21 | 4.77 µM (active) | inactive | inactive | –
Cc1nn(C)c2c1C(c1ccc(C(F)(F)F)cc1)C(C#N)=C(N)O2 (configuration not stated) | 21.3 µM (active) | inactive | inactive | –
COc1cc2c(cc1OC)CN(C(=O)[C@@H](NCc1ccncc1)C(C)(C)C)CC2 | 1.69 µM (active) | inactive | inactive | –
CCn1cc(C2=NOC(C(=O)Nc3c(C)n(C)n(-c4ccccc4)c3=O)C2)c(C)n1 (configuration not stated) | 1.9 µM (active) | inactive | inactive | –
CC1(C)CC(=O)N(CCCCN2CCN(c3ncccn3)CC2)C(=O)C1 | inactive | inactive | inactive | –
O=C(Nc1cccnn1)N1CCC(=Cc2cccc(Oc3ccc(C(F)(F)F)cn3)c2)CC1 | inactive | 11.5 µM (active) | 10.3 µM (active) | –
O=C(/C=C/c1c(C(=O)O)[nH]c2cc(Cl)cc(Cl)c12)Nc1ccccc1 | 21.3 µM (active) | inactive | inactive | –
CN1Cc2c(N)cccc2C(c2ccccc2)C1 (configuration not stated) | inactive | inactive | inactive | –
COc1ccccc1[C@@H]1C2=C(CC(C)(C)CC2=O)Nc2n[nH]c(C(F)(F)F)c21 | 8.49 µM (active) | inactive | inactive | –
Cc1cc(N2CCCCC2)nc2ccccc12 | inactive | inactive | inactive | –
CCOC(=O)c1c(C)nn(-c2cccc([N+](=O)[O-])c2)c1C | 1.07 µM (active) | inactive | inactive | –
O=C1NC(=Nc2ccccc2F)S/C1=C\c1ccc(C(=O)O)cc1 | 10.7 µM (active) | inactive | inactive | –
O=C(c1ccccn1)c1cnn2c(-c3ccncc3)ccnc12 | 12 µM (active) | inactive | inactive | –
